Bioassay records: PubChem, National Center for Advancing Translational Sciences (NCATS)
An excerpt weighted towards active compounds, which were near 22% of everything screened.
LmPK inhibitor = inhibitors of Leishmania mexicana pyruvate kinase; Q27686; purified LmPK, Kinase-Glo ATP luminescence, 1 h; Potency, µM (doses to about 57.5 µM), without a hit: at the top dose activity change, negative = inhibition, most hits filed as inhibitors; 290,000 tested, 0.37% active; AID 1721; further: potency means the concentration at half of the fitted maximal effect; on the % scale 0 is the no-effect control and ±100 the full control effect
Target sequence (Q27686 whole entry, looked up): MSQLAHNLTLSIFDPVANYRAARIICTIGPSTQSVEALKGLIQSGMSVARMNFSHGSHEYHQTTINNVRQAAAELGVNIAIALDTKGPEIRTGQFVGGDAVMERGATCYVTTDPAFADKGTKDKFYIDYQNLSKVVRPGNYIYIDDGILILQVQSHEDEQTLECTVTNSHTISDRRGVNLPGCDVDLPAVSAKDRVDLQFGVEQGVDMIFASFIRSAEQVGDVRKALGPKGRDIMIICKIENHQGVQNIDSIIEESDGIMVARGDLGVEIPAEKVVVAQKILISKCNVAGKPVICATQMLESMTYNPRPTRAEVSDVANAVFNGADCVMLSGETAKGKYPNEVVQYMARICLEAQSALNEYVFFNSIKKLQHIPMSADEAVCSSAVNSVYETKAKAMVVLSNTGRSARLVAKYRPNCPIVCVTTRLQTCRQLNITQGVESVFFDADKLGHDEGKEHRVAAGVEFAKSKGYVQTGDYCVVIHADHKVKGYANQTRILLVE
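Purified LmPK (0.1 nM) with 0.5 mM PEP and 0.1 mM ADP in imidazole buffer pH 7.2 with MgCl2/KCl, 1 h at room temperature. ATP formed was read by luciferase luminescence and normalized to no-enzyme and uninhibited controls.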
Shiga toxin inh = Shiga toxin inhibition | Vero cells, Shiga toxin protein synthesis inhibition reporter | inhibition, % at 38.7 µM | 290,000 tested, 9.2% active; in the data active means inhibition mostly above about 28%, no sharp cut-off; inactive means mostly below about 43%; further: 0% is about no effect
Pf growth 96h = P. falciparum growth inhibition at 96 hour, primary screen for plastid delayed-death inhibitors; 320,000 tested, 6.9% active; Potency, µM (titrated, usually from 28.7 µM), for the others: top-dose activity change, negative = inhibition, hits mostly inhibitors; P. falciparum luciferase reporter growth, 96 h; further: potency means the concentration at half of the fitted maximal effect; on the % scale 0 is the no-effect control and ±100 the full control effect
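Infected RBCs, 2% Hct / 0.05% parasitemia final; luciferase-reporter P. falciparum; cpd 96 h, 37 C, 5% CO2; luciferase detection reagent; luminescence.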
CHX counter = counter-screen for Shiga toxin inhibitors: cycloheximide protein synthesis inhibition; cell reporter, cycloheximide protein synthesis inhibition counterscreen; max response, %; 300,000 tested, 12% active; AID 2314; in the data active means max response mostly above about 13%, no sharp cut-off; inactive means mostly below about 14%; further: read at 38.3 µM for the half of the compounds with a filed dose; 0% is about no effect
Pf growth 48h = P. falciparum growth inhibition at 48 hours (one generation); P. falciparum luciferase growth in erythrocytes, 48 h; Potency, µM (titrated, usually from 28.7 µM), for the others: at the highest dose activity change, negative = inhibition, hits mostly inhibitors; 310,000 tested, 5.9% active; further: potency means the concentration at half of the fitted maximal effect; on the % scale 0 is the no-effect control and ±100 the full control effect
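Luminescence readout; reporter = integrated firefly luciferase in P. falciparum. RBC culture at 2% hematocrit, 0.1% parasitemia final, 37 C/5% CO2; decreased signal taken as growth inhibition.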
* marks the source's active call; other numbers are inactive results; [ ] = another dose, or the depositor's remark. Unless noted, the call rests on the fitted dose curve; in most records, active means well fitted inhibition curve with a large enough effect; inconclusive means small, poorly fitted or top-dose-only effect, or another doubt; inactive means no such curve, though single readings can be large or run the other way.

For Nc1nsc2ccccc12 the results were LmPK inhibitor -1%, Shiga toxin inh 10, Pf growth 96h -4%, CHX counter 24* and Pf growth 48h inconclusive.
Screening Cc1ccc2nc(SCc3cccc([N+](=O)[O-])c3)nc(C)c2c1 returned LmPK inhibitor 2%, Shiga toxin inh -22, Pf growth 96h 17%, CHX counter -4 and Pf growth 48h 28%.
Screening Cc1nc2ncccn2c1-c1csc(Nc2ccc(O)cc2)n1 returned LmPK inhibitor 7%, Shiga toxin inh 33, Pf growth 96h 51%, CHX counter 12 and Pf growth 48h inconclusive.
`CC(C)C[C@H](NC(=O)[C@@H]1CCCN1C(=O)[C@H](Cc1ccccc1)NC(=O)[C@H](C)NC(=O)[C@H](CCC(=O)O)NC(=O)[C@H](C)NC(=O)[C@H](CO)NC(=O)[C@H](CCC(=O)O)NC(=O)[C@H](CC(=O)O)NC(=O)[C@H](CCC(=O)O)NC(=O)[C@H](C)NC(=O)CNC(=O)[C@H](CC(N)=O)NC(=O)[C@@H]1CCCN1C(=O)[C@H](Cc1ccc(O)cc1)NC(=O)[C@@H](NC(=O)[C@H](CCCCN)NC(=O)[C@@H](NC(=O)[C@@H]1CCCN1C(=O)[C@@H](N)CCCNC(=N)N)C(C)C)C(C)C)C(=O)N[C@@H](CCC(=O)O)C(=O)N[C@@H](Cc1ccccc1)C(=O)O` gave Shiga toxin inh 7 and CHX counter -6.
`Cc1nc2ccccc2nc1N1CCCC1` gave LmPK inhibitor -1%, Shiga toxin inh 40*, Pf growth 96h 52%, CHX counter 22 and Pf growth 48h 62%.
For CCc1ccc(N2C(=O)CN(Cc3cccs3)C2=S)cc1 the results were LmPK inhibitor 9%, Shiga toxin inh 12, Pf growth 96h -6%, CHX counter 28* and Pf growth 48h 2%.
For COc1ccc(-c2nc3ccccn3c2NCc2ccc3c(c2)OCO3)cc1 the results were LmPK inhibitor -22%, Shiga toxin inh 49*, Pf growth 96h -85%, CHX counter 22* and Pf growth 48h 36%.
COc1cc(/C=C/C(=O)O)cc(S(=O)(=O)Nc2cccc(SC)c2)c1OC was read as LmPK inhibitor 7%, Shiga toxin inh 16, Pf growth 96h -18%, CHX counter 10 and Pf growth 48h -1%.
For O=C(OCc1ccccc1)[C@@H]1COC(c2ccc(Br)cc2)=N1 the results were Shiga toxin inh active and CHX counter 38*.
`COc1ccc(OC)c(C(O)c2coc3ccc(O)c(CN4CCOCC4)c23)c1` (configuration not stated) gave LmPK inhibitor 4%, Shiga toxin inh 22, Pf growth 96h 17%, CHX counter -2 and Pf growth 48h 7.4µM*.
`COc1ccc2c(c1)[C@H]1[C@H](CO2)[C@H](c2ccccc2)[C@]2(C)C(=O)Nc3cc(OC)c(OC)cc3C(=O)N12` gave Pf growth 96h inconclusive and Pf growth 48h 9.3µM*.
`CC(C)c1nc2sc3c(SCC(=O)NCc4ccco4)ncnc3c2c2c1CCC2` gave LmPK inhibitor 1%, Shiga toxin inh -9, Pf growth 96h 0%, CHX counter 2 and Pf growth 48h 90%.
Screening CC(=O)c1ccc(NC(=O)C(C)Sc2ccccn2)cc1 (configuration not stated) returned LmPK inhibitor 2%, Shiga toxin inh 77*, Pf growth 96h inconclusive, CHX counter 34* and Pf growth 48h 69%.
Screening COc1ccc(N2C(=O)C(CC(N)=O)N(NC(=O)CCc3ccccc3)C2=O)cc1 (configuration not stated) returned LmPK inhibitor -2%, Shiga toxin inh 44, Pf growth 96h inconclusive, CHX counter 6 and Pf growth 48h 9%[5.75 µM].
O=C(CN1C(=O)C2CC=CCC2C1=O)Nc1nc2ccccc2[nH]1 (configuration not stated) was read as LmPK inhibitor -3%, Shiga toxin inh -5, Pf growth 96h 19µM*, CHX counter 2 and Pf growth 48h 10%.
For N#Cc1ccccc1NC(=O)COc1ccc2c(c1)OCO2 the results were LmPK inhibitor 0%, Shiga toxin inh 93*, Pf growth 96h 8.3µM*, CHX counter 47* and Pf growth 48h 121%.
For Cc1nc(CC(=O)c2ccc(O)c(C)c2O)cs1 the results were LmPK inhibitor 5%, Shiga toxin inh 47*, Pf growth 96h -6%, CHX counter 9.7* and Pf growth 48h 2%.
For O=C(COC(=O)CNS(=O)(=O)c1ccc(Br)cc1Cl)NC1CCCC1 the results were Pf growth 96h 34% and Pf growth 48h 9%.
`Cc1cc(C)c2nc3nc(C)c(C)cc3c(N)c2c1` gave LmPK inhibitor 0%, Shiga toxin inh 70*, Pf growth 96h inconclusive, CHX counter 20 and Pf growth 48h 4.1µM*.
Screening C#CCNC(=O)C1=C[C@H](C2CCCCC2)C[C@H](OCCCCO)O1 returned LmPK inhibitor 8%, Shiga toxin inh -1, Pf growth 96h inconclusive, CHX counter -2 and Pf growth 48h inconclusive.
Screening COc1cccc(Oc2ncnc(N)c2[N+](=O)[O-])c1 returned LmPK inhibitor 1%, Shiga toxin inh -6, Pf growth 96h 4%, CHX counter 2 and Pf growth 48h 19%.
Screening Cc1ccc(C(=O)COC(=O)c2ccc(Br)o2)cc1C returned LmPK inhibitor 4%, Shiga toxin inh 63*, Pf growth 96h 8% and CHX counter 40*.
`COc1cc(Cl)ccc1OCc1cc(C(=O)N(C)Cc2cn(C)nc2C)no1` gave LmPK inhibitor -6%, Shiga toxin inh 1, Pf growth 96h 18%, CHX counter -2 and Pf growth 48h 1%.
Screening COc1ccc(-c2cc(-c3ccccc3)nc3ncnn23)cc1 returned LmPK inhibitor 5%, Shiga toxin inh 19, Pf growth 96h inconclusive, CHX counter -5 and Pf growth 48h 14%.
For Cc1csc(CNc2ncnc3ccc(-c4c(C)noc4C)cc23)c1 the results were Shiga toxin inh 7 and CHX counter 11.
For Cc1cc2c(Nc3cccc(O)c3)ncnc2s1 the results were LmPK inhibitor 0%, Shiga toxin inh 23, Pf growth 96h 9%, CHX counter 19* and Pf growth 48h 366%.
`CCCCN(CC)S(=O)(=O)c1ccc2c(c1)CCCN2C(C)=O` gave LmPK inhibitor 4%, Shiga toxin inh 19, Pf growth 96h 13µM*, CHX counter 1 and Pf growth 48h inconclusive.
For CCCCCC(=O)Nc1ccc(C2C(=O)c3ccccc3C2=O)cc1 the results were LmPK inhibitor -9%, Shiga toxin inh -3, Pf growth 96h inconclusive, CHX counter -1 and Pf growth 48h 13µM*.
`O=S(=O)(c1ccc(N2CCOCC2)c(Cl)c1)N1CCOCC1` gave LmPK inhibitor 2%, Shiga toxin inh -8, Pf growth 96h -25%, CHX counter -6 and Pf growth 48h -4%.
For CCOC(=O)C1CCN(C(=O)Cn2ncc3c([nH]c4ccccc43)c2=O)CC1 the results were LmPK inhibitor -2%, Shiga toxin inh 6, Pf growth 96h 21%, CHX counter -1 and Pf growth 48h 26%.
Screening O=C1[C@H]2[C@@H](c3ccc(F)cc3)N3C(=O)N(c4cccc(Cl)c4)C(=O)[C@@]3(Cc3ccccc3)[C@H]2C(=O)N1C1CCCCC1 returned Pf growth 96h 12µM* and Pf growth 48h 2.6µM*.
`COc1ccc(-n2c(C)cc(C(=O)CSc3nnc(-c4ccoc4C)n3C)c2C)cc1` gave LmPK inhibitor 0%, Shiga toxin inh 12, CHX counter 2 and Pf growth 48h 9.3µM*.
For O=c1cc(CO)occ1O the results were Pf growth 96h -4% and Pf growth 48h -2%.
